From PubChem BioAssay (Tox21)
Records with an inconclusive call do not appear. Calls of active or inactive are those of the source. Calls follow the shape of the dose curve; as a rule, active = well fitted curve in the direction sought with a large enough effect in the repeat runs; inconclusive = weak or mixed curves; inactive = no such curve, though single readings can be large; an effect the other way counts as inactive or inconclusive.

Columns and labels:
[1] = A CellTox Green Cytotoxicity Assay to monitor cytotoxicity in HEK293 cells - 40 hour (AID 1224871); also: nearly all actives have a fitted effect of over 45% in size; also: potency is read from the fitted curve at half-maximal effect
Procedure, shortened: (§1)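 Each value comes from one timepoint of a single continuous run in which HEK293 cells with CellTox Green were exposed to compound for up to 40 h at 37 C, dye fluorescence rising with cell death.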

[2] = qHTS RealTime-Glo MT Cell Viability Assay in HEK293 cells - 16 hour (AID 1224872); also: nearly all actives have a fitted effect of over 50% in size; also: potency is read from the fitted curve at half-maximal effect
Procedure, shortened: (§2)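 Reads taken at 0, 8, 16, 24, 32 and 40 h from the same wells. HEK293 cells (600/well) carried RealTime-Glo reagents from seeding, with compound added after a 5 h settle at 37 C.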

[3] = qHTS RealTime-Glo MT Cell Viability Assay in HepG2 cells - 8 hour (AID 1224873); also: nearly all actives have a fitted effect of over 55% in size; also: potency is read from the fitted curve at half-maximal effect
Procedure, shortened: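 HepG2 cells mixed with RealTime-Glo MT reagents (NanoLuc plus cell-permeant prosubstrate) were seeded at 600 cells/well, incubated 5 h at 37 C/5% CO2, then pinned with compounds in DMSO; nonlytic luminescence tracked viability during 40 h treatment.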

[4] = qHTS RealTime-Glo MT Cell Viability Assay in HEK293 cells - 40 hour (AID 1224874); settings: RealTime-Glo luminescence; max response: hits give low values; also: nearly all actives have a fitted effect of over 50% in size; also: potency is read from the fitted curve at half-maximal effect
Procedure, shortened: (§3)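 qHTS format; HEK293 cells with NanoLuc/prosubstrate reagent, 37 C/5% CO2 for 5 h pre-dosing; compounds 23 nL in DMSO; luminescence at each time point reflects viable cells.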

[5] = A CellTox Green Cytotoxicity Assay to monitor cytotoxicity in HEK293 cells - 24 hour (AID 1224875); also: nearly all actives have a fitted effect of over 45% in size; also: potency is read from the fitted curve at half-maximal effect
Procedure, shortened: as §1

[6] = A CellTox Green Cytotoxicity Assay to monitor cytotoxicity in HepG2 cells - 16 hour (AID 1224876); also: nearly all actives have a fitted effect of over 45% in size; also: potency is read from the fitted curve at half-maximal effect
Procedure, shortened: (§4)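 Continuous culture of HepG2 cells with a membrane-impermeant DNA dye; rising fluorescence marks dead cells. Compound exposure lasted up to 40 h at 37 C, with reads every 8 h from 0 h.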

[7] = qHTS RealTime-Glo MT Cell Viability Assay in HepG2 cells - 32 hour (AID 1224877); also: nearly all actives have a fitted effect of over 55% in size; also: potency is read from the fitted curve at half-maximal effect
Procedure, shortened: (§5)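 HepG2 suspension premixed with RealTime-Glo reagents is plated at 600 cells per well and left 5 h at 37 C/5% CO2. Compounds in DMSO then go in, and bioluminescence reflecting viable cell number is recorded over 40 h.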

[8] = A CellTox Green Cytotoxicity Assay to monitor cytotoxicity in HepG2 cells - 24 hour (AID 1224878); also: nearly all actives have a fitted effect of over 45% in size; also: potency is read from the fitted curve at half-maximal effect
Procedure, shortened: as §4

[9] = A CellTox Green Cytotoxicity Assay to monitor cytotoxicity in HepG2 cells - 40 hour (AID 1224879); also: nearly all actives have a fitted effect of over 40% in size; also: potency is read from the fitted curve at half-maximal effect
Procedure, shortened: as §4

[10] = qHTS RealTime-Glo MT Cell Viability Assay in HEK293 cells - 0 hour (AID 1224880)
Procedure, shortened: as §3

[11] = A CellTox Green Cytotoxicity Assay to monitor cytotoxicity in HEK293 cells - 32 hour (AID 1224881); also: nearly all actives have a fitted effect of over 40% in size; also: potency is read from the fitted curve at half-maximal effect
Procedure, shortened: as §1

[12] = A CellTox Green Cytotoxicity Assay to monitor cytotoxicity in HepG2 cells - 0 hour (AID 1224882); also: nearly all actives have a fitted effect of over 35% in size
Procedure, shortened: as §4

[13] = A CellTox Green Cytotoxicity Assay to monitor cytotoxicity in HepG2 cells - 32 hour (AID 1224883); also: nearly all actives have a fitted effect of over 50% in size; also: potency is read from the fitted curve at half-maximal effect
Procedure, shortened: as §4

[14] = A CellTox Green Cytotoxicity Assay to monitor cytotoxicity in HEK293 cells - 8 hour (AID 1224884); also: nearly all actives have a fitted effect of over 35% in size; also: potency is read from the fitted curve at half-maximal effect
Procedure, shortened: as §1

[15] = qHTS RealTime-Glo MT Cell Viability Assay in HepG2 cells - 16 hour (AID 1224885); also: nearly all actives have a fitted effect of over 50% in size; also: potency is read from the fitted curve at half-maximal effect
Procedure, shortened: as §5

[16] = qHTS RealTime-Glo MT Cell Viability Assay in HEK293 cells - 8 hour (AID 1224887); also: nearly all actives have a fitted effect of over 50% in size; also: potency is read from the fitted curve at half-maximal effect
Procedure, shortened: as §3

[17] = A CellTox Green Cytotoxicity Assay to monitor cytotoxicity in HEK293 cells - 16 hour (AID 1224888); also: nearly all actives have a fitted effect of over 35% in size; also: potency is read from the fitted curve at half-maximal effect
Procedure, shortened: as §1

[18] = qHTS RealTime-Glo MT Cell Viability Assay in HepG2 cells - 0 hour (AID 1224889); also: nearly all actives have a fitted effect of over 50% in size
Procedure, shortened: as §5

[19] = A CellTox Green Cytotoxicity Assay to monitor cytotoxicity in HepG2 cells - 8 hour (AID 1224890); also: nearly all actives have a fitted effect of over 45% in size; also: potency is read from the fitted curve at half-maximal effect
Procedure, shortened: as §4

[20] = qHTS RealTime-Glo MT Cell Viability Assay in HEK293 cells - 24 hour (AID 1224886); also: nearly all actives have a fitted effect of over 50% in size; also: potency is read from the fitted curve at half-maximal effect
Procedure, shortened: as §2
% is scaled to controls: 0 for no effect and ±100 for the full control effect.

O=C(O)c1c(Cl)cccc1Cl
inactive: Potency [1] | Potency [2] | Potency [3] | max response [4] 1.14% | Potency [5] | Potency [6] | Potency [7] | Potency [8] | Potency [9] | Potency [10] | Potency [11] | Potency [12] | Potency [13] | Potency [14] | Potency [15] | Potency [16] | Potency [17] | Potency [18] | Potency [19]

Cc1cccc(N(C)C(=S)Oc2ccc3c(c2)C2CCC3C2)c1 (stereo unspecified)
inactive: Potency [1] | Potency [2] | Potency [3] | max response [4] -13.2% | Potency [5] | Potency [6] | Potency [7] | Potency [8] | Potency [9] | Potency [10] | Potency [11] | Potency [12] | Potency [13] | Potency [15] | Potency [20] | Potency [16] | Potency [17] | Potency [18] | Potency [19]

Cc1cc(N)c(S(=O)(=O)O)cc1Cl
inactive: Potency [1] | Potency [2] | Potency [3] | max response [4] 1.42% | Potency [5] | Potency [6] | Potency [7] | Potency [8] | Potency [9] | Potency [10] | Potency [11] | Potency [12] | Potency [13] | Potency [14] | Potency [15] | Potency [20] | Potency [16] | Potency [17] | Potency [18] | Potency [19]

Cc1cccc(CN2CCN(C(c3ccccc3)c3ccc(Cl)cc3)CC2)c1 (stereo unspecified)
inactive: Potency [1] | Potency [2] | Potency [3] | max response [4] -13.7% | Potency [5] | Potency [6] | Potency [7] | Potency [8] | Potency [9] | Potency [10] | Potency [11] | Potency [12] | Potency [14] | Potency [15] | Potency [20] | Potency [16] | Potency [17] | Potency [18] | Potency [19]

CCCCCCCCn1sc(Cl)c(Cl)c1=O
inactive: Potency [10] | Potency [12]
active: Potency [1] 1.95 µM | Potency [2] 3.47 µM | Potency [3] 6.16 µM | Potency [4] 3.47 µM | Potency [5] 1.1 µM | Potency [6] 7.76 µM | Potency [7] 5.49 µM | Potency [8] 11 µM | Potency [9] 9.77 µM | Potency [11] 1.23 µM | Potency [13] 12.3 µM | Potency [14] 2.45 µM | Potency [15] 4.9 µM | Potency [20] 3.89 µM | Potency [16] 3.47 µM | Potency [17] 1.95 µM | Potency [19] 17.4 µM
